Assay results as given in PubChem BioAssay AID881 (National Center for Advancing Translational Sciences (NCATS), 2007).
Among all 110,000 compounds or so, about 610 (0.55%) were called active. About 3% were inconclusive and are not listed. What follows is part of a selection rich in actives, with near analogues and random picks from the rest. Unmarked numbers belong to inactive results. Calls follow the shape of the dose curve; as a rule, active = well fitted inhibition curve with a large enough effect; inconclusive = small, poorly fitted or top-dose-only effect; inactive = no such curve, though single readings can be large or run the other way.

target: Polyunsaturated fatty acid lipoxygenase ALOX15B (Homo sapiens) (UniProt O15296); experiment: qHTS Assay for Inhibitors of 15-hLO-2 (15-human lipoxygenase 2); settings: purified 15hLO-2, xylenol orange hydroperoxide absorbance; series mostly up to 57.1 µM; activity change, negative = inhibition: at the top concentration; also: nearly all actives have a fitted effect of over 60% in size
In short: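 Screening format was qHTS against 50 nM purified 15hLO-2 in Hepes pH 7.5 with detergent. Activity follows hydroperoxide formation from 45 uM arachidonic acid, measured as 573:405 nm absorbance ratio of the ferric-xylenol orange complex.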
% is scaled to controls: 0 for no effect and ±100 for the full control effect; potency is read from the fitted curve at half-maximal effect.

Polyunsaturated fatty acid lipoxygenase ALOX15B (Homo sapiens), sequence (O15296 whole entry, looked up): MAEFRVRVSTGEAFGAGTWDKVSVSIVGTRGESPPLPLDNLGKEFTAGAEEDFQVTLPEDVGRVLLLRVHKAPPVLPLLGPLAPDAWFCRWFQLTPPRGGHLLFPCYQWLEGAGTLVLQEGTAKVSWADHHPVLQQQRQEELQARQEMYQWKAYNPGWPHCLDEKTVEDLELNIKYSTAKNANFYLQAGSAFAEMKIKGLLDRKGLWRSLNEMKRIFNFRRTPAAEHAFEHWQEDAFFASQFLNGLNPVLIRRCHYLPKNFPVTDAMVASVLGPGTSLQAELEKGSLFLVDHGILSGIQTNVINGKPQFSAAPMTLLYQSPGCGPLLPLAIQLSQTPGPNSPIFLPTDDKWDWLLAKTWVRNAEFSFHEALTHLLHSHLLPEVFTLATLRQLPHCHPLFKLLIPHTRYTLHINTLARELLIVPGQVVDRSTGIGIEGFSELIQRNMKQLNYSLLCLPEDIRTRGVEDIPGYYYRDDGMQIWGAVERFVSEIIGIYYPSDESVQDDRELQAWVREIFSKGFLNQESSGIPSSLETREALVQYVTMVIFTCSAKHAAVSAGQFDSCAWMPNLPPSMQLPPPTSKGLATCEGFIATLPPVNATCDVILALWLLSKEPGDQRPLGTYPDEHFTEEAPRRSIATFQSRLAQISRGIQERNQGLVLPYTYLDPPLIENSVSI

| Structure (SMILES) | activity change, negative = inhibition | Potency |
| --- | --- | --- |
| CCN1C(=O)/C(=C2/Sc3ccccc3N2CCCS(=O)(=O)O)SC1=S | – | 15.8 µM (active) |
| Cc1cc2oc(=O)cc(-c3ccccc3)c2c(C)c1-c1ccc(OC(F)(F)F)cc1 | -5.36% [at 0.0915 µM] | – |
| CN(C(=O)CSc1nc(C2CC2)nc2ccccc12)c1nc(-c2ccccc2)cs1 | 2.08% | – |
| O=c1[nH]c(-c2ccccc2)c(-c2ccccc2)[nH]1 | -8.38% | – |
| COc1ccc(Oc2c(Cl)cnn(-c3ccccc3)c2=O)cc1 | -7.51% | – |
| COc1ccc(SCc2noc(C(=O)NCC3CCCO3)c2C(=O)O)cc1 (stereo not drawn) | -4.14% | – |
| CC(=O)N1C(=O)C2(Nc3ccccc3N2)c2ccccc21 | 3.55% | – |
| CCCCN1C(=O)/C(=C2/C=CC=CN2C)SC1=S | -27% | – |
| NNc1nnc(NN)c2ccccc12 | 35% [at 0.0915 µM] | – |
| Cc1ccc(-c2cccc([C@H]3[C@@H]4C=CC[C@@H](C)[C@@H]4C(=O)N3Cc3ccccc3)c2)cc1 | 17.8% [at 0.0915 µM] | – |
| Cc1ccccc1NC(=S)Nc1cccc([N+](=O)[O-])c1 | -5.17% | – |
| COc1ccc([N+](=O)[O-])cc1N(CC(O)Cn1nnc2ccccc21)S(=O)(=O)c1ccc(C)cc1 (stereo not drawn) | -1.66% | – |
| CC(=O)c1ccc2c(ccc3ccccc32)c1 | -0.686% | – |
| CCOC(=O)C1=C(C)Nc2sc(C(=O)c3ccc(Br)cc3)c(N)c2C1c1ccc(C(=O)OC)cc1 (stereo not drawn) | -18.9% | – |
| COc1ccc(CN2CCCCC2C)cc1OC (stereo not drawn) | -1.37% | – |
| CC(C)CCNC(=O)CC1C(=O)N(Cc2ccccc2)C(C)c2nc3ccccc3n21 (stereo not drawn) | 12.6% | – |
| O=C(NCc1ccco1)C1CCCN(S(=O)(=O)c2ccccc2)C1 (stereo not drawn) | -2.62% | – |
| CCCSc1nsc(N)n1 | -13% | – |
| C/C=C1\C2C=C(C)CC1(N)c1ccc(=O)[nH]c1C2 (stereo not drawn) | -9.9% [at 0.0915 µM] | – |
| Cc1ccc(/C=N/NC(=O)c2sccc2OCc2ccc(F)cc2)cc1 | 6.49% | – |
| Cc1ccc(/C=N/NC(=O)Cn2nc(C)c(Br)c2C)o1 | -9.43% | – |
| CC(C)NC(=O)C(=O)NCCN1CCN(S(=O)(=O)c2ccc(Cl)cc2)CC1 | 8.55% | – |

| Structure (SMILES) | activity change, negative = inhibition | Potency |
| --- | --- | --- |
| COc1cccc(OC)c1C(=O)Nc1ccc(N2CCCCC2)cc1 | 3.88% | – |
| CCCC1NC(=O)NC(C)=C1C(=O)OCC (stereo not drawn) | -5.77% | – |
| O=C(c1cccc(F)c1)N1CCN(c2ccc([N+](=O)[O-])c(N3CCCCC3)c2)CC1 | -15.7% | – |
| COC(=O)CSc1nnc(-c2cccnc2)o1 | 3.28% | – |
| COc1ccc(CN2CN(C(C)C)CSC2=S)cc1 | – | 5.01 µM (active) |
| CCCNC(=O)NCc1ccc(N2CCCC2=O)cc1 | -2.71% | – |
| COc1ccc(-c2c(C)cc3oc(=O)cc(-c4ccccc4)c3c2C)cc1F | -14% [at 0.0915 µM] | – |
| COC(=O)CNC(=O)c1ccccc1F | 1.73% | – |
| O=C(O)CCC(=O)O | 15.2% [at 0.0915 µM] | – |
| Cc1ccc(-c2csc(NC(=O)Cc3cccs3)n2)cc1C | -5.8% | – |
| Cc1ccc(CNC(=O)CCNS(=O)(=O)c2cccc3nonc23)cc1 | -1.56% | – |
| C(=N/N1CCN(c2ccccc2)CC1)/c1cccs1 | -1.53% | – |
| Cc1ccc(CC2(O)CCN(CCOc3ccc(O)cc3)CC2)cc1 | 15.1% [at 0.0915 µM] | – |
| O=C(Oc1ccccc1)Oc1ccc2c(c1)oc(=O)c1ccccc12 | -17.5% | – |
| O=c1cc(-c2ccc(O)c(O)c2)oc2cccc(O)c12 | – | 12.6 µM (active) |
| CCCn1c(C(Cc2ccccc2)NC(=O)COC)nc2ccccc21 (stereo not drawn) | 0.671% | – |
| C=CC1(C)CC(=O)C2(O)C(C)(O1)C(OC(C)=O)C(O)C1C(C)(C)CCC(O)C12C (stereo not drawn) | 1.16% [at 0.0915 µM] | – |
| Cn1c(SCC(=O)NC2CCCCC2)nnc1-c1cc2ccccc2o1 | 6.06% | – |
| COc1ccc(OC(C)C(=O)Nc2cccnc2)cc1 (stereo not drawn) | 4.53% | – |
| O=C(COc1ccc(Br)cc1F)NC1CCN(Cc2ccccc2)CC1 | 29.1% | – |
| CCc1c(C)[nH]c(=S)c(C#N)c1C | – | 31.6 µM (active) |
| COc1ccc(Nc2ncnc3ccc(OC)cc23)cc1 | 12% [at 0.0915 µM] | – |

| Structure (SMILES) | activity change, negative = inhibition | Potency |
| --- | --- | --- |
| COc1ccc(-c2cc3nc(C)c(CCC(=O)NC(C)CCc4ccco4)c(C)n3n2)c(OC)c1 (stereo not drawn) | 13.3% | – |
| CCn1c(-c2ccoc2C)n[nH]c1=S | 13% | – |
| N#Cc1ccc(Oc2cc(C(F)(F)F)nc(-c3ccccn3)n2)cc1 | 5.16% | – |
| COc1cc(OC)c2c(c1)OC(=O)CC2c1cc(OC)c(OC)c(OC)c1 (stereo not drawn) | -2.71% [at 0.0915 µM] | – |
| Cc1ccc(-c2csc(NC(=O)c3cccs3)n2)cc1 | 27.2% | – |
| O=C(Nc1ccccc1)c1ccccc1NC(=O)C(F)(F)F | 0.576% | – |
| COc1ccc(-c2nnc(SC(=O)N3c4ccccc4Sc4ccccc43)o2)cc1 | – | 10 µM (active) |
| COc1ccc(-c2c(C)cc3oc(=O)cc(-c4ccccc4)c3c2C)cc1C=O | -27.8% [at 0.0915 µM] | – |
| C=CCC1CCC(=O)N2CCCC12 (stereo not drawn) | -5.32% [at 0.0915 µM] | – |
| CCN1C(=O)/C(=C\N2CCN(c3ccccc3)CC2)SC1=S | -25.9% | – |
| O=C(OC1CCCCC1=O)c1cccc(S(=O)(=O)NCc2ccccc2)c1 (stereo not drawn) | -5.34% | – |
| Cc1ccnc(N2CCC(C(=O)NC3CCCCCC3)CC2)n1 | 6.51% | – |
| O=S(=O)(c1ccc(Br)cc1)c1nc(-c2ccccc2)oc1NCc1cccnc1 | 24.4% | – |
| NS(=O)(=O)c1ccc(CCNC(=O)Nc2ccc(Cl)cc2)cc1 | -0.0198% | – |
| O=C1OCCN1C(=O)[C@H]1[C@H](c2ccc(F)cc2)C(c2ccccc2)=NN1c1ccc(Br)cc1 | -15.7% [at 0.0915 µM] | – |
| CC(=O)c1cccc(NC(=O)C2CCCN2S(=O)(=O)c2cccc3nsnc23)c1 (stereo not drawn) | 2.82% | – |
| Brc1ccc(C2=NCCC(c3ccccc3)O2)cc1 (stereo not drawn) | 18.5% [at 0.0915 µM] | – |
| COc1ccc(-c2nnc(SC(C)C#N)o2)cc1 (stereo not drawn) | 0.86% | – |
| Cc1nnc(NC(=O)CSc2nc(C3CCCCC3)nc3ccccc23)s1 | 4.22% | – |
| CCOCCCNC(=O)C(NC(=O)c1ccc(=O)[nH]c1)c1ccc(C)cc1 (stereo not drawn) | 3.28% | – |
| Cc1cc2cc(CNC(=O)c3cccs3)ccc2[nH]1 | -4.32% | – |
| CCc1ccc(C(=O)CSc2nnc(C)c(=O)[nH]2)cc1 | 2.83% | – |

| Structure (SMILES) | activity change, negative = inhibition | Potency |
| --- | --- | --- |
| CCCCCCSc1nsc(N)n1 | -0.41% | – |
| COc1cnc(SCc2ccc(Cl)c(Cl)c2)nc1Cl | 13.5% | – |
| Cc1ccc(NC(=O)Cn2nc(C)c3ccccc3c2=O)c(C)c1 | -7.07% | – |
| CCn1c(O)c2ccc(C(=O)N=NC(=O)c3cccnc3)cc2c1O | 1.39% | – |
| OCCN(Cc1ccccc1)Cc1ccc(Cl)cc1 | -6.06% | – |
| Cc1cc2oc(=O)cc(-c3ccccc3)c2c(C)c1/C=C/c1ccc(F)cc1 | -8.43% [at 0.0915 µM] | – |
| COCc1cc(=O)[nH]c2cc(NC(=O)C(F)(F)F)c(C)cc12 | -0.389% | – |
| O=C1CSC2=NCN(c3ccccc3)CN12 | 1.46% | – |
| Clc1ccc(-n2nnnc2CN2CCCCC2)cc1Cl | 0.993% [at 11.4 µM] | – |
| C=CCNC(=S)NNc1ncnc2sc3c(c12)CC(C)(C)OC3 | -29% | – |
| CCCc1cc(=O)[nH]c(SCC(=O)c2cc(C)n(CCC)c2C)n1 | -8.86% | – |
| CCN(CC)C(=O)CSc1nnc(-c2cccc(OC)c2)o1 | 2.94% | – |
| CCN(CC)CCn1c(=S)[nH]c2ncccc2c1=O | 1.31% | – |
| Cc1ccc(NC(=S)Nc2ncccc2C)c(C)c1 | – | 7.94 µM (active) |
| COc1ccc(N(CC(=O)NC2CCCCC2)S(=O)(=O)c2c(C)[nH]c(=O)[nH]c2=O)cc1 | -0.497% | – |
| Cn1nc(-c2ccccc2)c(-c2nc(-c3ccc(Cl)cc3)no2)c1Cl | -4.91% | – |
| C=CC(=O)c1ccc2ccccc2c1 | – | 2 µM (active) |
| CCCCNCc1ccc(SC)cc1 | 21.2% | – |
| CC1=C(/C=C/C(C)=C/C=C/C(C)=C/C=C/C=C(C)/C=C/C=C(C)/C=C/C(=O)[C@]2(C)C[C@@H](O)CC2(C)C)C(C)(C)C[C@H](O)C1 | 24.6% [at 0.0915 µM] | – |
| FC(F)(F)c1cnc(Oc2ccccc2-c2nnc(-c3ccc(Cl)cc3)o2)c(Cl)c1 | -0.426% | – |
| CS(=O)(=O)N(CC(=O)Nc1ccc(F)cc1F)c1cccc([N+](=O)[O-])c1 | -23% | – |
| O=C(NCc1ccco1)c1ccc(Cn2c(=O)c3sccc3n(Cc3ccc(F)cc3)c2=O)cc1 | -11.1% | – |
